# According to PubChem BioAssay:
# Assay: Plasmodium falciparum growth inhibition, primary screen, strain 3D7, DAPI fluorescence, 100 nL (AID 1184);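 further: parasites grown inside human red blood cells in medium with human serum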
# Conditions: P. falciparum 3D7 growth, 3 d, higher = more signal
row,SMILES,z-score
1,COc1ccc(O[C@H]2C=C[C@@H](c3ccccc3)O[C@@H]2CON=C(C)CCC(=O)OC[C@H]2O[C@H](c3ccccc3)C=C[C@@H]2Oc2ccc(OC)cc2)cc1,-1.61
2,CO[C@@H]1COC(=O)CC=C[C@H](C)[C@H](OC)COC(=O)[C@H](C)NC(=O)CC=C[C@H]1C,-0.382
3,CC(=O)OC[C@H]1O[C@@H](ON=C(C)CCN2CCCc3nc(C)c(C)cc32)[C@H](OC(C)=O)[C@@H](OC(C)=O)[C@@H]1OC(C)=O,-1.3
4,Cc1ccc(S(=O)(=O)OC[C@H]2CN3[C@H](c4ccc(Br)cc4)[C@@H](C)CC[C@H]3C(=O)O2)cc1,0.565
5,CON=C[C@@H](NS(=O)(=O)c1ccc(C)cc1)[C@H](C)C=CCC(=O)OC,1.25
6,CCOC(=O)C1=NO[C@@]2(C=C(Br)C3(OCCCO3)[C@H]3O[C@H]32)C1,0.522
7,O=C(NN=C1C[C@@H](O)[C@@H](O)[C@@H]2[C@@H]3C(=O)N(Cc4ccccc4)C(=O)[C@@H]3CC[C@@H]12)OCc1ccccc1,0.915
8,CO[C@@H]1COC(=O)CC=C[C@@H](C)[C@H](OC)COC(=O)[C@@H](C)COC(=O)CC=C[C@H]1C,0.301
9,O=C(NN=C1C[C@@H](O)[C@@H](O)[C@@H]2[C@@H]3C(=O)N(C4CCCCC4)C(=O)[C@@H]3CC[C@H]12)OCc1ccccc1,-0.0276
10,O=c1n(Cc2cc3c(cc2Cl)OCO3)c(=O)n2n1CC[C@@H]1C(=NOC[C@@H](O)COCc3ccco3)[C@H]3O[C@H]3[C@@H](O)[C@@H]12,-0.181
11,O=C1C=C[C@@H](O)[C@@H]2[C@@H]3C(=O)N(c4ccc(F)cc4F)C(=O)[C@@H]3CC[C@@H]12,0.262
12,CCOC(=O)[C@H](CC(C)C)NC(=O)CCC1CC(OC(=O)NCc2cccc3ccccc23)CC2(CCCC(COC(=O)NCCCN3CCCC3=O)O2)O1 (stereo partly specified),-1.92
13,COc1ccc(O[C@H]2C=C[C@@H](c3ccccc3)O[C@@H]2COC(=O)CCC(C)=NOC(C)CN2CCCc3nc(C)c(C)cc32)cc1 (stereo partly specified),-1.95
14,O=C1CCCC=C1C(O)CCOC(c1ccccc1)(c1ccccc1)c1ccccc1 (stereo unspecified),-1.1
15,C[C@H]1CC[C@H]2C(=O)OC(CO)CN2[C@@H]1c1ccc(Br)cc1 (stereo partly specified),-0.296
16,CCOC(=O)[C@H](Cc1ccccc1)NC(=O)CCC1CC(OC(=O)NCc2ccc3c(c2)OCO3)CC2(CCCC(COC(=O)NCCc3ccccc3OC)O2)O1 (stereo partly specified),-1.78
17,O=C1CCCC=C1C(CCc1ccccc1)OC(=O)c1ccc(Br)cc1 (stereo unspecified),-0.108
18,COC(=O)CC=C[C@@H](C)[C@@H](C=NOC(C)CN1CCCc2nc(C)c(C)cc21)OC (stereo partly specified),0.004

row,SMILES,z-score
1,CCOC(=O)[C@H](Cc1ccccc1)NC(=O)CCC1CC(OC(=O)NCc2ccc3c(c2)OCO3)CC2(CCCC(COC(=O)NCCC(C)C)O2)O1 (stereo partly specified),-1.2
2,COc1ccc(COC(=O)NN=C2C[C@@H](O)[C@@H](O)[C@@H]3[C@@H]4C(=O)N(Cc5ccccc5)C(=O)[C@@H]4CC[C@H]23)cc1,0.908
3,CCOC(=O)[C@H](Cc1ccccc1)NC(=O)CCC1CC(OC(=O)NCc2cccc3ccccc23)CC2(CCCC(COC(=O)NCCC(C)C)O2)O1 (stereo partly specified),0.0857
4,C=CC[C@@H]1C=C[C@H](ON=C(C)CCN2CCc3nc(-c4ccccc4)c(-c4ccccc4)cc3C2)[C@@H](CO)O1,-0.0674
5,CO[C@H]1COC(=O)[C@H](C)NC(=O)[C@@H](C)COC(=O)[C@H]2CCCN2C(=O)CC=C[C@H]1C,0.43
6,CCOC(=O)[C@H](CC(C)C)NC(=O)CCC1CC(OC(=O)NCc2ccc3c(c2)OCO3)CC2(CCCC(COC(=O)NCC(c3ccccc3)c3ccccc3)O2)O1 (stereo partly specified),-0.11
7,CC(CCN1CCCCc2nc(C)c(C)cc21)=NO[C@@H](C)c1cn([C@H](CO)Cc2ccccc2)nn1,-0.257
8,CC(=O)OC[C@H]1OC(ON=CC[C@@H]2C=C[C@H](OC(C)=O)[C@@H](COC(C)=O)O2)[C@H](OC(C)=O)[C@@H](OC(C)=O)[C@@H]1OC(C)=O (stereo partly specified),0.728
9,CCOC(=O)NN=C1C[C@@H](O)[C@@H](O)[C@@H]2[C@@H]3C(=O)N(Cc4ccccc4)C(=O)[C@@H]3CC[C@H]12,-0.179
10,CC(C)C[C@H](NC(=O)CCC1CC(OC(=O)NCc2cccc3ccccc23)CC2(CCCC(COC(=O)NCc3ccccc3)O2)O1)C(=O)NCC(c1ccccc1)c1ccccc1 (stereo partly specified),-1.65
11,COc1ccc(O[C@H]2C=C[C@@H](c3ccccc3)O[C@@H]2CON=C(C)C)cc1,0.894
12,CON=C1[C@H]2CCn3c(=O)n(-c4ccccc4)c(=O)n3[C@H]2[C@H](O)[C@@H]2O[C@H]12,-0.573
13,CC(CCN1CCc2nc(-c3ccccc3)c(-c3ccccc3)cc2C1)=NOC[C@@H](O)[C@H]1O[C@@H]2OC(C)(C)O[C@@H]2[C@H]1O,0.688
14,CC(CCN1CCCc2nc(C)c(C)cc21)=NO[C@@H](C)c1cc(-c2c(C)cc(C)cc2C)no1,-1.36
15,CCCNC(=O)OC[C@H]1O[C@H](CCON=C(C)CCN2CCCc3nc(C)c(C)cc32)C=C[C@@H]1Oc1ccc(OC)cc1,-2.33
16,CCOC(=O)[C@H](CC(C)C)NC(=O)CCC1CC(OC(=O)NCc2cccc3ccccc23)CC2(CCCC(COC(=O)NCc3cccc(C(F)(F)F)c3)O2)O1 (stereo partly specified),0.688
17,O=C1CCCC(C2=CCCCC2=O)C1 (stereo unspecified),0.488
18,CCc1cc2c(nc1CC)CCN(CCC(C)=NO[C@@H](C)c1cn([C@H](CO)Cc3ccccc3)nn1)C2,-1.72
